Assay outcomes from PubChem.
Hits are enriched below; roughly 2.9% of the tested compounds scored in any of these assays.
Pol beta inh = blocks human DNA polymerase beta activity; P06746; Pol beta primer extension/strand displacement, fluorescence kinetic; Potency, µM (series often up to 114 µM), without a hit: top-dose activity change, negative = inhibition, usual class: inhibitors; 340,000 compounds, 1.3% hits; AID 485314; also: potency is read from the fitted curve at half-maximal effect; % is scaled to controls: 0 for no effect and ±100 for the full control effect
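Kinetic readout of DNA synthesis with strand displacement by Pol beta. Compound and 10 nM enzyme sit 15 min at room temperature; 50 nM substrate starts the reaction, read immediately and at 10 min.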
Pol kappa inh-1 = DNA polymerase kappa (human) inhibition; Q9UBT6; purified Pol kappa, fluorescent DNA synthesis assay, 10 min; Potency, µM (titrated, usually from 107 µM), for inactives: top-dose activity, negative = inhibition, usual class: inhibitors; 400,000 compounds, 0.53% hits; AID 588579; also: potency is read from the fitted curve at half-maximal effect; % is scaled to controls: 0 for no effect and ±100 for the full control effect
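10 nM Pol kappa was preincubated with compounds for 15 min at room temperature. Reaction started with 50 nM (final) substrate. Fluorescence read kinetically at 0 and 10 min.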
PI5P4Ka inh = PI5P4K alpha (human) kinase inhibition; PI5P4Kalpha enzyme, ADP-Glo luminescence, 60 min; stronger effect = lower value; P48426; AID 652105; max response, %; 330,000 compounds, 1.2% hits; active = max response of -50% or lower; inconclusive = between -30% and -50%; inactive = -30% or higher; also: value at the top dose of about 77 µM; % is scaled to controls: 0 for no effect and ±100 for the full control effect
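PI5P4Kalpha ADP-Glo assay; 5 microM ATP final; 60 min RT reaction; HEPES pH 7.4/EGTA/CHAPS, 5% DMSO; controls lacking substrate or enzyme; luminescent end-point.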
Pol iota inh = inhibitors of human DNA polymerase iota; Q9UNA4; Pol iota fluorescent replication assay, 10 min; AID 588590; Potency, µM (doses to about 115 µM), inactives show at the highest dose activity, negative = inhibition, hits mostly inhibitors; 390,000 compounds, 1% hits; also: potency is read from the fitted curve at half-maximal effect
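Fluorescent replication assay read twice, at 0 min and 10 min after adding 50 nM (final) substrate. Enzyme (10 nM) and compounds were first incubated 15 min at room temperature; enzyme-free buffer wells were negative controls.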
Pol eta inh-1 = DNA polymerase eta (human) inhibition | Q9Y253 | recombinant Pol eta, fluorescent DNA replication assay | Potency, µM (highest dose often 114 µM), without a hit: top-dose activity change, negative = inhibition, actives largely listed as inhibitors | 390,000 compounds, 1.2% hits | AID 588591; also: potency is read from the fitted curve at half-maximal effect; % is scaled to controls: 0 for no effect and ±100 for the full control effect
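Fluorescent replication assay: 50 nM final substrate added after a 15 min room-temperature compound preincubation with 10 nM enzyme. Signal taken at 0 min and again at 10 min.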
12-LOX inh = blocks human arachidonate 12S-lipoxygenase. P18054. purified 12hLO, xylenol orange hydroperoxide absorbance. Potency, µM (highest dose often 108 µM), inactives show top-dose activity change, negative = inhibition, most hits filed as inhibitors. 580,000 compounds, 1.1% hits. AID 1671190; also: potency is read from the fitted curve at half-maximal effect; % is scaled to controls: 0 for no effect and ±100 for the full control effect
Target sequence (P18054 whole entry, looked up): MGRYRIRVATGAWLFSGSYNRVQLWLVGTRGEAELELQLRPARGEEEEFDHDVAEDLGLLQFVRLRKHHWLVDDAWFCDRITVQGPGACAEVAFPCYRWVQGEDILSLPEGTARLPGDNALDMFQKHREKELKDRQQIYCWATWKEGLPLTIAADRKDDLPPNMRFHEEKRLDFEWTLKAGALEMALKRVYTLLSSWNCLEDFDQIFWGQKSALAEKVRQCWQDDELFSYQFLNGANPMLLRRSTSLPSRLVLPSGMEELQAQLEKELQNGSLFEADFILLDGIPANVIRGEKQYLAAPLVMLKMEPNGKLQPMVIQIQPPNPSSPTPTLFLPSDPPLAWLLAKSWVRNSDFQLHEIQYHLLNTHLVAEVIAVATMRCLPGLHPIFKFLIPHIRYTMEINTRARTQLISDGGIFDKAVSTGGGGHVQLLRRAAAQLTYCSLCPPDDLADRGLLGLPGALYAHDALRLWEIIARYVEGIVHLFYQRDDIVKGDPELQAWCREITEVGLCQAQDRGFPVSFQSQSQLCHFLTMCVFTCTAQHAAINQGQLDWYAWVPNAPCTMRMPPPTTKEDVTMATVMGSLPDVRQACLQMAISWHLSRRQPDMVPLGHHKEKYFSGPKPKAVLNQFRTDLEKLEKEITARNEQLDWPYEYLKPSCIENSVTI
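Hydroperoxide product was detected by ferrous iron/xylenol orange as the 573 to 405 nm absorbance ratio. Arachidonic acid at 40 uM (final) was turned over for 30 min at room temperature by 150 nM human 12hLO, pH 7.0 Hepes buffer, after 15 min compound preincubation.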
GALK inh confirm = galactokinase (human) inhibition, confirmation. shares compounds with Pol eta inh-1. Potency, µM (series often up to 115 µM), inactives show top-dose activity, negative = inhibition, hits mostly inhibitors. 150 compounds, 70% hits. AID 2015. purified GALK, Kinase-Glo ATP depletion luminescence
Redox cycling = redox cycling activity in phenol red-HRP assay; shares compounds with Pol eta inh-1; Phenol red-HRP H2O2 redox cycling, absorbance 600 nm; Potency, µM (highest dose often 115 µM), for the others: top-dose activity change, negative = H2O2 signal, usual class: inhibitors; 150 compounds, 40% hits; AID 2035
HEK293 tox = HEK-293 cytotoxicity, GALK inhibitor secondary. shares compounds with Pol eta inh-1. HEK-293 viability, ATP luminescence (CellTiter-Glo), 24/48 h. Potency, µM (series often up to 46.1 µM), for inactives: at the highest dose activity change, negative = cytotoxicity, usual class: inhibitors. 170 compounds, 10% hits. AID 2547; also: potency is read from the fitted curve at half-maximal effect; % is scaled to controls: 0 for no effect and ±100 for the full control effect
Pol kappa inh-2 = Pol kappa (human) inhibition, cherry-pick confirmation | shares compounds with Pol eta inh-1 | Potency, µM, actives largely listed as inhibitors | AID 720501 | 920 compounds, 76% hits | purified Pol-kappa, fluorescent strand-displacement substrate; also: potency is read from the fitted curve at half-maximal effect
Pol eta inh-2 = Pol eta (human) inhibition, cherry-pick confirmation | Potency, µM, hits mostly inhibitors | shares compounds with Pol eta inh-1 | 2,600 compounds, 64% hits | Pol eta primer extension, TAMRA/BHQ fluorescence, 10 min; also: potency is read from the fitted curve at half-maximal effect
* = called active by the depositor; ? = inconclusive; . = not tested or not shown; [ ] = dose if it differs, or a comment. Unless noted, calls follow the shape of the dose curve; as a rule, active = well fitted curve in the direction sought with a large enough effect; inconclusive = small, poorly fitted or top-dose-only effect, or another doubt; inactive = no such curve, though single readings can be large; an effect the other way counts as inactive or inconclusive.

SMILES	Pol beta inh	Pol kappa inh-1	PI5P4Ka inh	Pol iota inh	Pol eta inh-1	12-LOX inh	Pol eta inh-2	others
O=C1c2cc(O)cc(O)c2C(=O)c2c1cc(O)c([C@@H](CO)CCO)c2O	.	79µM*	-51*	?	45µM*	?	?
Cc1ccc(C2N=C(Nc3nc4ccccc4o3)NC3=C2C(=O)CC(C)(C)C3)cc1 (centres undefined)	.	11%	.	8%	.	47%	.	HEK293 tox=0%
O=[N+]([O-])c1ccc(Cl)c2c1C1C=CCC1C(c1ccccn1)N2 (centres undefined)	35µM*	?	-16	?	50µM*	?	?
CC1=NN(c2ccccc2)C(=O)/C1=C/c1ccc(-c2ccc(C)c(C(=O)O)c2)o1	.	-15%	-18	?	25µM*	0%	?
COc1ccc(NC(=O)/C(C#N)=C\c2ccc(-c3cc(C(=O)O)ccc3C)o2)cc1	22µM*	?	?	?	20µM*	0%	43*	Pol kappa inh-2=47*
Nc1ccc(C(=O)Nc2ccc3c(O)cc(S(=O)(=O)O)cc3c2)cc1	.	?	-52*	?	11µM*	?	76*	Pol kappa inh-2=?
CSCC[C@H](NS(=O)(=O)c1ccc(C(C)=O)cc1)c1nnc2ccccn12	79µM*	-19%	?	-21%	14µM*	-14%	67*
COc1ccc(CNc2oc(COc3ccc(C)cc3)nc2C#N)cc1	.	.	.	.	.	-5%	.
Cc1nc(C)c(C(=O)OC(C)C(=O)C23CC4CC(CC(C4)C2)C3)s1 (centres undefined)	.	.	.	.	.	37%	.
C[C@@H]1Cc2c(O)c(O)cc(O)c2C(=O)O1	2.8µM*	79µM*	-27	?	22µM*	.	67*
FC(F)(F)c1ccnc(Sc2ccc(Cl)cc2)n1	.	.	.	.	.	-3%	.
Cc1ccc(S(=O)(=O)CCC(=O)OCC(=O)Nc2sccc2C#N)cc1	.	.	-60*	.	28µM*	?	?
CC(OC(=O)c1ccc(S(=O)(=O)NCc2ccco2)cc1)C(=O)Nc1ccc(Cl)cn1 (centres undefined)	?	-19%	?	?	?	?	67*
CCOc1ccccc1NC(=O)C(CC)Sc1nc2ccsc2c(=O)n1CCC(=O)O (centres undefined)	-4%	-13%	7	11%	0%	0%	.
Cc1nc2ncnn2c(N2CCN(C(=O)Cc3cccs3)CC2)c1C	20µM*	?	.	?	79µM*	-21%	?
Cn1c(-n2cccc2)c(-c2c(-c3ccccc3)[nH]c3c2c(=O)[nH]c(=O)n3C)c(=O)[nH]c1=O	16µM*	?	.	79µM*	79µM*	-4%	.	Pol kappa inh-2=?
Cc1c(C(=O)O)cccc1-c1ccc(C=O)o1	28µM*	?	-6	?	5µM*	-19%	85*
COc1ccc(-n2c(O)c(/C=N/NS(=O)(=O)c3cc(C)ccc3C)c3ccccc3c2=O)cc1OC	?	?	-20	?	?	-24%	.
O=C(O)c1ccc(Oc2ccc(S(=O)(=O)c3ccc(C(=O)O)c(C(=O)O)c3)cc2)cc1	?	?	?	28µM*	18µM*	-16%	38*	Pol kappa inh-2=19*
O=S(=O)(Nc1ccc(O)c(Sc2nc3ccccc3s2)c1)c1cc(Cl)ccc1Cl	?	?	.	?	79µM*	10µM*	?
Cc1ccccc1C(=O)N1CCN(c2oc(-c3ccccc3F)nc2C#N)CC1	.	.	.	.	.	-7%	.
O=c1oc(-c2ccc(F)cc2)nn1CC(O)COc1ccc2ccccc2c1 (centres undefined)	.	.	.	.	.	19%	.
Cc1ccc2cc(/C=N/NC(=O)c3ccccc3O)c(Cl)nc2c1	3%[57.1 µM]	-9%	-19	7%	16µM*	18%	?
COc1ccc(/C=C/C(=O)NC2CCCC2)c(OC)c1	.	.	.	.	.	45%	.
OCCCNc1c2ccccc2nc2ccccc12	18µM*	79µM*	3	22µM*	-3%	-13%	.	Pol kappa inh-2=?
SMILES	Pol beta inh	Pol kappa inh-1	PI5P4Ka inh	Pol iota inh	Pol eta inh-1	12-LOX inh	Pol eta inh-2	others
CC(=O)Nc1ccc(C=NNc2ccc([N+](=O)[O-])cc2S(=O)(=O)Nc2ccccc2C(=O)O)cc1	.	-43%	-64*	?	50µM*	?	.	Pol kappa inh-2=?
CNC(=O)c1ccc(-c2nc(CN3CCN(C(=O)Nc4ccccc4C(=O)OC)CC3)c(C)o2)cc1	.	.	.	.	.	-3%	.
Cc1ccc(CC2CC(=O)N(c3ccc4ccccc4n3)C2=O)cc1 (centres undefined)	.	.	.	.	.	-5%	.
O=C1CC(c2ccccc2)CC2=C1C1(CCCC1)N=C(Nc1nc3ccccc3o1)N2 (centres undefined)	.	.	.	.	.	?	.	HEK293 tox=-3%
CC(=O)N1CCc2c(sc3nc(SCC(C)C)n(-c4ccc(C)c(Cl)c4)c(=O)c23)C1	-13%	-9%	.	?	?	?	.
CN1CCN(c2ccc([N+](=O)[O-])c(-n3nc(-c4ccc(Cl)cc4)c4ccccc4c3=O)c2)CC1	.	.	.	.	.	-10%	.
CCOc1cc(/C=C2\N=C(SC)SC2=O)cc([N+](=O)[O-])c1OC(C)=O	22µM*	45µM*	?	?	?	.	.	Pol kappa inh-2=84*
Cc1ccc(CNC(=O)Cc2c[nH]c3ccccc23)s1	.	.	.	.	.	-3%	.
